# Assay outcomes (PubChem BioAssay)
# KB-V1 cytotox: qHTS assay for MDR1-selective chemotherapeutics: Primary screen using the drug-selected MDR subline cells KB-V1. AID 1347076, 2019. KB-V1 MDR cells viability, CellTiter-Glo, 72 h. Potency, µM (titrated, usually from 46.1 µM), actives largely listed as cytotoxic. 3.4% of 400,000 active; also: potency is read from the fitted curve at half-maximal effect; nearly all actives have a fitted effect of over 60% in size
#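 Drug-selected KB-V1 cells, grown in DMEM lacking phenol red with 10% FBS, receive compound titrations; after three days at 37 degrees C, surviving cell ATP is quantified by CellTiter-Glo luminescence and responses normalized and curve-fitted.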
# HT1080-NT tox: qHTS for induction of synthetic lethality in tumor cells producing 2HG: qHTS for the HT-1080-NT fibrosarcoma cell line; Potency, µM (highest dose often 46.1 µM), without a hit: top-dose activity, negative = less viability, usual class: cytotoxic; 1.6% of 360,000 active; HT-1080-NT fibrosarcoma viability, CellTiter-Glo ATP luminescence, 48 h;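 also: NT is the 2HG producing partner of a matched IDH1 knockdown line; potency is read from the fitted curve at half-maximal effect; 0% = DMSO-treated cells and -100% = media-only wells without cells; nearly all actives have a fitted effect of over 55% in size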
#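 Read-out is CellTiter-Glo luminescence after 10 minutes at room temperature, following 48 hours' compound treatment of HT-1080-NT cells (750 cells/well, RPMI, 5% FBS, 37 degrees C).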
# IL-1B inflam inh: qHTS for Inhibitors of Inflammasome Signaling: IL-1-beta AlphaLISA Primary Screen; THP-1 LPS/ATP IL-1B secretion, AlphaLISA, 16 h; hits give low values; activity change, % at 57.5 µM; 4.7% of 360,000 active; in the data active = activity change below about -50%; inconclusive = mostly about -30% to -49%
#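 Secreted IL-1B measured by AlphaLISA bead assay after 16 h compound exposure of THP-1 cells; compounds (final up to 57.5 uM) added 1 h before LPS (250 ng/mL) and ATP (1.25 mM) stimulation; lower signal means less secretion.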
# HT1080 IDH1KD tx: qHTS for induction of synthetic lethality in tumor cells producing 2HG: qHTS for the HT-1080-IDH1KD cell line; HT-1080 IDH1 knockdown viability, ATP luminescence, 48 h; Potency, µM (titrated, usually from 46.1 µM), for inactives: at the highest dose activity, negative = toxicity, hits mostly cytotoxic; 2% of 360,000 active;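 also: potency is read from the fitted curve at half-maximal effect; 0% = DMSO wells and -100% = cell-free medium wells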
#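 % activity derives from luminescence (CellTiter-Glo), normalised to DMSO and no-cell wells. HT-1080-IDH1KD cells, 750/well, had 48 h compound exposure at 37 °C.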
# KB-3-1 cytotox: qHTS assay for MDR1-selective chemotherapeutics: Primary screen using the parental adenocarcinoma cell KB-3-1; Potency, µM (top dose mostly 46.1 µM), actives largely listed as cytotoxic; KB-3-1 viability, CellTiter-Glo ATP luminescence, 72 h; 1.4% of 400,000 active; also: potency is read from the fitted curve at half-maximal effect; nearly all actives have a fitted effect of over 60% in size
#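 KB-3-1 parental drug-naive adenocarcinoma cells in DMEM/10% FBS, incubated 72 h at 37 C with pin-transferred compounds across a concentration series. Viability by CellTiter-Glo luminescence; concentration-response curves fitted after normalization.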
# * = called active by the depositor; i = inactive; ? = inconclusive; . = no result given; [ ] = another dose, or the depositor's remark. The list is not random: actives were taken first. Their share in the collection is about 8.8%. Unless noted, calls follow the shape of the dose curve; as a rule, active = well fitted curve in the direction sought with a large enough effect; inconclusive = small, poorly fitted or top-dose-only effect, or another doubt; inactive = no such curve, though single readings can be large; an effect the other way counts as inactive or inconclusive. Unless noted, % is scaled to controls: 0 for no effect and ±100 for the full control effect.
SMILES,KB-V1 cytotox,HT1080-NT tox,IL-1B inflam inh,HT1080 IDH1KD tx,KB-3-1 cytotox
CC(=O)NCC(=O)OC(C(=O)c1ccccc1)c1ccc(Cl)cc1 (configuration not stated),i,7.7%,-3.9,4.6%,i
COc1ccc(Cc2nc(C(=O)Nc3ccc(Cl)cc3)cs2)cc1,?,-14.2%,39.9,?,i
CCn1cc(C(=O)OCC(=O)c2cc(C)n(-c3cccc(C(F)(F)F)c3)c2C)c(=O)c2ccc(C)nc21,23.1µM*,-3.3%,-66.0*,2.1%,i
CCOC(=O)[C@]12CCC=C1N(Cc1ccc3c(c1)OCO3)C(=O)[C@H](CC(=O)NCc1cccs1)C2,?,6.2%,-7.5,-11.0%,i
COC(=O)Cn1cnc2c(Cl)nc(F)nc21,i,-14.5%,-89.6*,-20.0%,i
CN1C(=O)[C@H]2[C@@H](/C=C/c3ccccc3)N3C(=O)CN(Cc4ccccn4)C(=O)[C@@]3(C)[C@H]2C1=O,i,12.6%,19.0,11.9%,i
OCCCNc1c2ccccc2nc2ccccc12,?,23.1µM*,-104.2*,11.6µM*,8.2µM*
Cn1ccc2cc(S(=O)(=O)N3CCCN(C(=O)Nc4ccc(Br)cc4)CC3)ccc21,?,.,.,.,i
CC1CCC(C(C)C)C(OCC(O)CNC(C)(C)C)C1 (configuration not stated),i,-18.7%,-26.7,-1.8%,i
Fc1ccc(/C=C/c2nccc3ccccc23)cc1,i,.,.,.,18.4µM*
CCOC(=O)C1CCN(c2nc3c(S(=O)(=O)c4ccccc4)nnn3c3ccc(Cl)cc23)CC1,i,.,.,.,i
CC1(C(=O)Nc2cccc(NS(C)(=O)=O)c2)Cc2c(-c3cccc(C(N)=O)c3)ccnc2O1 (configuration not stated),i,-9.1%,-8.3,-17.1%,i
CN(C)CCCN(C(=O)c1ccco1)c1nc2ccc(Cl)cc2s1,i,?,-15.6,18.4µM*,i
CCN(CC)C(=O)c1nc(-c2cccc3ccccc23)no1,?,-0.3%,-1.3,-5.5%,i
COc1ccc2cc3c(N)c(C(=O)N4CCCC4)sc3nc2c1,?,5.6%,-68.7*,-0.3%[9.24 µM],i
C/C(=N\Nc1ccccn1)c1ccc(S(=O)(=O)NCc2ccco2)cc1,?,-7.6%,-25.6,-4.9%,i
Cc1nn(CC(=O)N2CCc3ccccc3C2)c(C)c1[N+](=O)[O-],?,-15.3%,8.1,-0.2%,i
Nc1nonc1-n1nnc(C(=O)N/N=C/C=C/c2ccccc2)c1CSC1=NCCS1,i,?,-89.8*,?,i
Cc1ccc(S(=O)(=O)c2cccc(S(=O)(=O)N3CCOCC3)c2)cc1S(=O)(=O)N1CCOCC1,i,-1.7%,-3.9,-2.0%,i
O=C(Nc1ccc(Cl)c(Cl)c1)Nc1cc(S(=O)(=O)N2CCOCC2)ccc1N1CCCC1,i,-25.1%,-60.0*,?,?
COc1cc(C(=O)NCC(=O)N/N=C/c2ccc(-c3cccc([N+](=O)[O-])c3)o2)cc(OC)c1OC,i,0.3%,-84.7*,-14.9%,?
Cc1cc(C)n2c(NCc3ccccc3)c(-c3cc4ccccc4o3)nc2n1,?,-27.5%,10.4,?,i
O=C(COC(=O)c1ccc[nH]c1=O)NC1CCCCC1,i,3.1%,13.5,4.9%,i
COc1ccc(NC(=O)/C=C/c2cc(Br)ccc2OC)cc1,i,-1.5%,-16.0,-0.2%,i
